# Bioassay records (PubChem BioAssay)
# Shown are actives, neighbours in structure and some others; about 2.9% of the full set was active somewhere.
# Vif inh: inhibitors of HIV Vif; HEK293T cells, Vif self-association by quenched fluorescence, imaging, 24 h; inhibition, % at 7.49 µM; 340,000 compounds, 0.35% hits; in the data active = inhibition above about 50%, passing the limit was not always enough; inconclusive = no clear call, values can overlap the other calls; inactive = below about 31%
# Wnt bcat act: activates Wnt/beta-catenin signaling in a reporter cell assay | activation, % at 9.35 µM | activator, plate reader | 300,000 compounds, 1.2% hits; in the data active = activation above about 30%, passing the limit was not always enough; inconclusive = no clear call, values can overlap the other calls;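 also: 0% = neutral control wells and 100% = positive control wells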
# Glyco luc inh: N-linked glycosylation inhibition; D54 ERlucT glycosylation luciferase reporter, 24 h; percent of 100 nM tunicamycin response; reporter increase, % at 12.5 µM; 360,000 compounds, 0.23% hits; AID 588692;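 active = mean luciferase reporter signal, scaled so untreated is 0 and the glycosylation-blocking control 100, at or above a set limit in every replicate; inconclusive = mean reaches the limit but not every replicate does; inactive = mean below the limit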;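 also: luciferase carries N-glycosylation sites so blocking glycosylation raises the light; 0% = median of neutral control wells and 100% = median of 100 nM tunicamycin wells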
# PvdQ inh: P. aeruginosa PvdQ acylase inhibition; purified PvdQ acylase, fluorescence plate reader; inhibition, % at 10 µM; 340,000 compounds, 0.063% hits; in the data active = inhibition above about 30%, passing the limit was not always enough; inconclusive = no clear call, values can overlap the other calls;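 also: 0% = vehicle neutral wells and 100% = reference inhibitor wells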
# esBAF inh: inhibitors of esBAF chromatin remodeling in mouse ES cells; reporter increase, % at 12.5 µM; Bmi1-luciferase knock-in reporter, 24 h; 100% = twice the neutral-well signal; 350,000 compounds, 2% hits; in the data active = activation above about 40%; inconclusive = no clear call, values can overlap the other calls;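 also: 0% = median of the plate's neutral control wells and 100% = double that signal; a rise in the Bmi1 reporter signal indicates esBAF inhibition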
# MITF TRPM1 HTS: increases MITF-driven TRPM1 promoter luciferase signal; SK-MEL-5 TRPM1-promoter luciferase, 24 h; % of positive control, neutral wells = 0; AID 588334; 300,000 compounds, 0.75% hits; activation, % at 12.5 µM;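 active = mean activation of at least 80% with every replicate also reaching 80%; inconclusive = mean reaches 80% but some replicate falls short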;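 also: 0% = neutral control wells and 100% = parthenolide positive control wells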
# esBAF Ring1 qPCR: de-represses Ring1 in mouse ESCs, confirming esBAF inhibition; 550 tested, under 10 active; shares compounds with esBAF inh; AID 743176; mouse ESC E14, Ring1 mRNA RT-qPCR fold change; fold change at 33 µM;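 active = Ring1 gene expression raised more than 2-fold over untreated cells in both replicates at either tested dose; inconclusive = only one replicate above 2-fold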;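 also: Ring1 transcript normalised to actin housekeeping signal by TaqMan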
# Fgf4 repress: esBAF inhibition confirmed by Fgf4 repression | AID 743177 | 550 compounds, 4% hits | Fgf4 expression fold change at 33 µM | shares compounds with esBAF inh | mouse ESC E14, Fgf4 mRNA qPCR fold change; stronger effect = lower value;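 active = Fgf4 expression under 0.8 fold of control in both repeat measurements at one or both tested doses; inconclusive = under 0.8 fold in just a single repeat measurement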;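 also: Fgf4 transcript normalised to actin in duplex TaqMan qPCR; cells exposed to compound for 24 h before lysis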
# esBAF Bmi1 qPCR: confirmation of esBAF inhibitors: Bmi1 de-repression in mouse ESCs | shares compounds with esBAF inh | mouse ESE14 ES cells, Bmi1 mRNA qPCR fold; stronger effect = higher value | fold change at 33 µM | 550 tested, under 10 active;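 active = Bmi1 expression fold change above 6 at either tested concentration, seen in replicate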;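 also: higher fold means more Bmi1 de-repression and stronger esBAF inhibition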
# A549 cytotox: A549 cell cytotoxicity; cell viability change % (negative = cytotoxic), % at 25 µM, hits read low; 550 tested, under 10 active; plate reader; shares compounds with esBAF inh; call rule not given here
# HepG2 cytotox SP: kills or reduces viability of HepG2 cells | shares compounds with esBAF inh | HepG2 cytotoxicity, plate reader; stronger effect = lower value | activity change, negative = inhibition, % at 25 µM | 550 compounds, 4% hits | AID 743189; in the data active = activity change below about -50%
# HEK293 cytotox SP: HEK293 cell cytotoxicity at single point; 550 compounds, 3% hits; AID 743190; shares compounds with esBAF inh; activity change, negative = inhibition, % at 25 µM, hits read low; plate reader; in the data active = activity change below about -38%, passing the limit was not always enough
# The depositor's hits bear a star; ? = inconclusive; · = not tested or not shown.
SMILES,Vif inh,Wnt bcat act,Glyco luc inh,PvdQ inh,esBAF inh,MITF TRPM1 HTS,others
CC(NC1=NCCS1)c1ccccc1 (stereo not given),17,49*,2,-14,·,3,
NCC(=O)c1ccccc1,-4,15,-2,-13,67*,54,
COc1ccc(-c2cc(=NCCC(=O)O)c3cc(C)ccc3o2)cc1,-11,13,-3,0,69*,112*,
COc1cc(C(O)CNC(C)C)cc(F)c1OC (stereo not given),55*,0,2,20,6,5,
CCC(=Nc1ccccc1N)c1c(O)[nH]c(=O)[nH]c1=O,-4,10,2,5,51*,-2,
C[C@@H]1CN([C@@H](C)CO)C(=O)CCCn2cc(nn2)CO[C@@H]1CN(C)C(=O)Oc1ccc2ccccc2c1,·,·,·,·,5,·,
COc1cc(/C=C/[N+](=O)[O-])ccc1O,9,20,29*,-2,3,-55,
CC=Cc1ccc2n(c1=O)C[C@@H]1[C@@H](CO)[C@H](C(=O)N(C)C)N[C@H]21 (mixture of isomers),·,·,·,·,8,·,
CCN(CC)c1ccc(/C=C/[N+](=O)[O-])cc1,3,0,8,-7,-4,-14,
CN1C(=O)C(=Cc2c(OCc3cnc(Cl)s3)ccc3ccccc23)C(=O)N(C)C1=O,-9,6,0,6,50*,34,
COC(=O)[C@H]1[C@H](CO)[C@H]2Cn3c(ccc(-c4ccncc4)c3=O)[C@@H]1N2S(=O)(=O)c1ccccc1F,·,·,·,·,1,·,
COC(=O)[C@@H]1[C@@H](CO)[C@@H]2Cn3c(ccc(-c4ccncc4)c3=O)[C@H]1N2S(=O)(=O)c1ccccc1F,·,·,·,·,-3,·,
CC1CN=C(NC(C)c2ccccc2)S1 (stereo not given),-4,-1,-2,-4,9,1,
CC[C@@H]1c2ccccc2[C@@H]2CC[C@H]1N2c1ccccc1,·,-4,·,·,·,·,
O=C(Cc1ccccc1)OCC(=O)c1ccc(F)cc1,87*,-2,-1,-9,3,7,
O=C(Cc1cccnc1)N1CCCCN2[C@@H](CO)[C@@H](c3ccc(C#CC4CCCC4)cc3)[C@@H]2C1,·,·,·,·,-7,·,
O=C(O)[C@H]1[C@H](CO)[C@H]2Cn3c(ccc(-c4cncnc4)c3=O)[C@@H]1N2C(=O)NC1CCCC1,·,·,·,·,5,·,
COc1ccc(-c2cc(=Nc3ccccc3)c3cc(C)ccc3o2)cc1,1,-6,-12,-6,·,46,
COc1ccc(-c2nc3ccccc3c(=O)o2)cc1,6,7,2,28,50*,19,
O=C(Nc1ccc2c(c1)OCO2)c1cn(Cc2ccc(F)cc2)nn1,53*,·,2,-17,33,39,
OC1(c2ccc(F)cc2)CCNC1 (stereo not given),82*,·,0,-7,-12,·,
CCCCOC(=O)c1ccccc1N,-5,1,-1,4,1,-8,
COC(=O)C1=C(c2ccc(Cl)c(C(F)(F)F)c2)C[C@@H]2CC[C@H]1N2C(=O)NCc1ccc2c(c1)OCO2,-11,57*,-1,-14,11,0,
COc1ccc(C(C)=O)cc1CC(C(=O)c1ccccc1)N(C)C (stereo not given),7,9,2,-16,41*,28,
NNP(=O)(CC(=O)c1ccccc1)c1ccccc1 (stereo not given),-3,-2,3,·,·,·,
SMILES,Vif inh,Wnt bcat act,Glyco luc inh,PvdQ inh,esBAF inh,MITF TRPM1 HTS,others
CCCCCn1c(=O)c(C(=O)Nc2ccccc2Cl)c(O)c2ccccc21,-2,-3,0,-15,100*,·,esBAF Ring1 qPCR=1.2;Fgf4 repress=0.96;esBAF Bmi1 qPCR=1.2;A549 cytotox=4;HepG2 cytotox SP=-23;HEK293 cytotox SP=-15
N#CC1C(C#N)C2CCC1C1C2N1c1ccccc1 (stereo not given),21,47*,-1,?,-4,-7,
O=C(Cc1ccccc1)N1C[C@H]2[C@@H](c3ccccc31)[C@@H](CO)N2Cc1ccccc1,·,·,·,·,0,·,
Nc1ccccc1C(=O)OCCc1ccccc1,-3,68*,-14,-4,17,85*,
CN1C(=O)C(=Cc2ccccc2OCc2ccccc2Cl)C(=O)N(C)C1=O,-2,5,3,3,·,9,
COc1ccccc1OCC(=O)N1CCN(Cc2ccc3c(c2)OCO3)CC1,0,0,1,-11,·,-13,
